# Bioassay records deposited in PubChem by several laboratories.
# Bcl-xL primary = Bcl-xL (human) inhibition | Q07817 | GST-Bcl-xL / FITC-Bim BH3 peptide fluorescence polarization | inhibition, % at 10.9 µM | hit rate 0.7% among 320,000;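 active = inhibition above the mean of all tested compounds plus 3 SD, cutoff set per campaign, cut at about 30% in these data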;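 note: 0% = DMSO wells and 100% = unlabeled Bim-BH3 peptide competitor; inhibitors lower millipolarization by displacing the labeled peptide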
# Mcl1-Noxa inh = disrupts binding of human Mcl-1 to Noxa peptide; TR-FRET Mcl-1/Noxa peptide binding, 2 h; inhibition, % at 21.7 µM; hit rate 1.5% among 220,000; AID 1022;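 active = compounds that cut the protein-peptide binding signal by more than 50% relative to plate controls in a single-dose test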;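 note: His-tagged Mcl-1 with rhodamine Noxa BH3 peptide and terbium anti-His antibody; 0% = Mcl-1 plus Noxa peptide wells and 100% = peptide-only wells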
# GLD-1 RNA inh = GLD-1-TGE RNA interaction inhibition (C. elegans). Q17339. purified GLD-1 + fluorescein TGE RNA, fluorescence polarization. inhibition, % at 5.96 µM. hit rate 0.44% among 320,000. AID 2280;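 active = percent inhibition above a per-plate cutoff, the plate mean of test compounds plus 3 SD, cut at about 30% in these data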;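 note: 0% = DMSO wells with GLD-1 and probe and 100% = wells lacking GLD-1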
# Target sequence (Q17339 whole entry, looked up): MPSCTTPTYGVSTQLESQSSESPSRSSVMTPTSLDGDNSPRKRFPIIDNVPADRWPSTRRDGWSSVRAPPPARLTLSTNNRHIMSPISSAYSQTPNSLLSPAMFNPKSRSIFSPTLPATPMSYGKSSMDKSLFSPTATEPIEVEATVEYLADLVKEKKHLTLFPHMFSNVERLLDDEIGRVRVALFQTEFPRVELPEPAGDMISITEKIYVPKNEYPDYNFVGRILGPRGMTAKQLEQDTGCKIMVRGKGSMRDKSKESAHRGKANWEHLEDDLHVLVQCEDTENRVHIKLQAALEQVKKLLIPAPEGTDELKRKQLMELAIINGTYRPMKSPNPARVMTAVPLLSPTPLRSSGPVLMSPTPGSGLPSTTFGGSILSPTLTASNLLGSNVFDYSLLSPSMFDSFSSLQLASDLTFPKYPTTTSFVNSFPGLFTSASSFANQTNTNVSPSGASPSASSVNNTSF
# Mcl1-Bid inh = disrupts binding of human Mcl-1 to Bid peptide. TR-FRET Mcl-1/Bid-Dy647 peptide binding, 1536-well. inhibition, % at 21.7 µM. hit rate 0.97% among 220,000. AID 1021;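 active = compounds that cut the binding signal by more than half at the single screening dose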;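 note: His-tagged Mcl-1 with europium anti-His antibody binding Bid BH3 peptide; 0% = Mcl-1 plus peptide wells and 100% = peptide-only wells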
# MCL1-BIM inh = disrupts human MCL1 binding to BIM-BH3 peptide; Q07820; GST-MCL1 / FITC-Bim-BH3 fluorescence polarization; inhibition, % at 10.9 µM; hit rate 0.68% among 320,000; AID 2057;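 active = inhibition above the mean inhibition of all tested compounds plus 3 SD, set per campaign, cut at about 40% in these data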;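 note: 0% = DMSO wells and 100% = unlabeled Bim-BH3 peptide control; higher means more loss of mP so more displacement of Bim peptide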
# Bim-Mcl-1 = disrupts Bim peptide binding to human Mcl-1; Q07820; Bead-based flow cytometry, Bim peptide-Mcl-1 binding; inhibition, % at 10 µM; hit rate 0.1% among 190,000; AID 1009; in the data active = inhibition above about 40%;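 note: 0% = no compound tracer wells and 100% = peptide blocker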
# Bcl-xL conf = Bcl-xL (human) inhibition, MCL1 counter-screen confirmation | GST-Bcl-xL / FITC-Bim BH3 peptide FP binding | shares compounds with MCL1-BIM inh | AID 2166 | inhibition, % at 10.9 µM | hit rate 54% among 1,700;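 active = inhibition above a cutoff equal to the mean inhibition of all tested compounds plus 3 SD, cut at about 30% in these data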;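 note: 0% = DMSO wells and 100% = unlabeled Bim BH3 control peptide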
# MCL1 inh confirm = confirmation of human MCL1 and BIM-BH3 interaction inhibitors. hit rate 61% among 1,700. inhibition, % at 10.9 µM. shares compounds with MCL1-BIM inh. GST-MCL1 / FITC-Bim-BH3 fluorescence polarization;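 active = inhibition above the average of all tested compounds plus 3 SD, cut at about 40% in these data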;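 note: 0% = DMSO wells and 100% = unlabeled Bim-BH3 control peptide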
# Numbers without * were called inactive; nt = not tested or not shown; + = active, no number. A selection: hits, their analogues and other compounds. The true share with any hit is near 2.3%.
SMILES,Bcl-xL primary,Mcl1-Noxa inh,GLD-1 RNA inh,Mcl1-Bid inh,MCL1-BIM inh,Bim-Mcl-1,Bcl-xL conf,MCL1 inh confirm
C=C(C(=O)Oc1ccccc1C(C)(C)C)c1ccccc1,-0.2,nt,-2.6,nt,5.3,nt,nt,nt
COc1ccc(/C=C/C(=O)NC(=S)Nc2ccc(Br)cn2)cc1,9.6,nt,-3.6,nt,10.4,nt,nt,nt
C=CCOc1cccc(C2C(C(=O)c3ccc(C)o3)=C(O)C(=O)N2c2nccs2)c1 (configuration not stated),144.3*,7.3,129.8*,-73.9,162.3*,2.0,137.4*,162.4*
CC(=O)Oc1cc2cccc(OC(C)=O)c(=O)c2c(OC(C)=O)c1OC(C)=O,81.1*,65.8*,14.1,-54.6,104.8*,3.0,29.2,35.6
O=C(NCCCN1CCN(c2ccccc2F)CC1)Nc1ccc(F)cc1,4.9,40.8,9.9,-46.1,0.0,-1.0,nt,nt
CCCCc1nnc(NC(=O)Cc2ccc(S(=O)(=O)N3CCOCC3)s2)s1,6.4,nt,15.5,nt,2.1,nt,nt,nt
Cc1ccc(C)c(S(=O)(=O)C(C#N)c2nc3ccccc3nc2N2CCCC2)c1 (configuration not stated),77.2*,41.9,50.9*,-16.3,77.7*,-5.0,22.0,12.0
COc1ccc(-c2nc(C#N)c(N3CCC(C)CC3)o2)cc1,5.8,nt,0.7,nt,-1.5,nt,nt,nt
Nc1ccc2nc3c(=O)n(CCc4ccccc4)c(=O)[nH]c3nc2c1,180.5*,-181.0,191.1*,-32.2,+,nt,182.4*,+
CC(=O)n1c(C=Nc2ccc(Cl)cc2)c(O)c2ccccc21,80.8*,-15.9,-105.2,-37.7,58.9*,nt,154.4*,184.9*
COC(=O)C1=C(C)NC(=O)/C1=C\N(C)C,90.9*,13.0,68.0*,-43.6,105.3*,0.0,8.4,7.5
O=C(NC(=S)N1CCCCCC1)c1ccc(Cl)cc1Cl,1.7,-3.5,-7.3,-2.1,43.1*,-5.0,10.7,5.9
CN1CCc2cccc3c2C1Cc1ccc(O)c(O)c1-3 (configuration not stated),33.2*,nt,6.8,nt,48.5*,nt,45.5*,69.7*
O=C(Nc1cccnc1)c1cc2cc(Br)ccc2o1,7.1,nt,8.7,nt,4.5,nt,nt,nt
O=C(Nc1ccc(F)cc1F)c1noc2c1CCC2,11.9,18.6,4.5,-24.2,46.5*,-1.0,18.6,66.0*
N#Cc1c(SCC(=O)Nc2nccs2)sc2c(O)cc(=O)[nH]c12,17.4,nt,-4.6,nt,49.6*,nt,15.4,14.4
CN(C)C1(CN=Cc2cc(Cl)cc([N+](=O)[O-])c2O)CCCCC1,8.2,nt,5.2,nt,60.5*,nt,-2.5,2.2
O=C(C1=C(O)C(=O)N(c2nc3ccc(Cl)cc3s2)C1c1ccco1)c1ccco1 (configuration not stated),19.3,nt,1.2,nt,56.6*,nt,26.1,47.6*
Cc1ccc2c(c1)N(C(=O)CCC(=O)NCCCN1CCOCC1)CCO2,3.9,nt,6.7,nt,3.3,nt,nt,nt
N#C/C(=C\c1ccccc1)C(=O)Nc1ccccn1,-1.0,nt,4.3,nt,-2.6,nt,nt,nt
O=C(C#Cc1ccccc1)Nc1cccc(F)c1,-0.4,nt,-7.6,nt,-0.4,nt,nt,nt
CC(C)(C)OC(=O)C[C@@H]1C/C=C\C[C@@H](CC(=O)N[C@H](CO)Cc2ccccc2)C(=O)NC[C@H](c2ccccc2)OC1=O,nt,nt,-3.1,nt,nt,nt,nt,nt
